# Measured values: PubChem BioAssay (EPA / NIEHS)
# Records with an inconclusive call do not appear. Active and inactive are the calls of the source. How the source made its calls, unless noted: active means hit-call score of the fitted dose curve at least 0.9, where 1 is the maximum; inactive means score below 0.9.
# Experiments:
# [1] = target: Hepatocyte nuclear factor 4-alpha (Homo sapiens) (UniProt P41235); experiment: ATG_HNF4a_TRANS: Attagene TRANS-FACTORIAL HepG2 Assay for human Hepatocyte Nuclear Factor 4 alpha (HNF4a) (AID 2282982; active means hit-call score of the fitted dose curve at least 0.9, where 1 is the maximum); conditions: HepG2 HNF4a transactivation reporter, mRNA readout
# Outline: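 Activity of an exogenous HNF4a–Gal4 fusion scored as induced GAL4-UAS reporter transcripts after 24 h chemical exposure of transfected human HepG2 cells. Read-out via RT-PCR with 6-FAM labelling and capillary electrophoresis; rise over DMSO baseline.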
# [2] = ATG_M_06_TRANS: Attagene TRANS-FACTORIAL HepG2 Assay for M06 Transcription Factor (Internal Marker) (AID 2282983; active means hit-call score of the fitted dose curve at least 0.9, where 1 is the maximum); conditions: HepG2 Attagene TRANS M06 internal marker reporter
# Outline: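 Human liver HepG2 cells bearing transiently transfected chimeric NR-GAL4 reporter units were treated with chemicals for 24 h. Total RNA was reverse-transcribed, reporter sequences amplified and labelled, then quantified by capillary electrophoresis. Activity was fitted upward relative to DMSO.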
# [3] = target: Nuclear receptor subfamily 4 group A member 2 (Homo sapiens) (UniProt P43354); experiment: ATG_NURR1_TRANS: Attagene TRANS-FACTORIAL HepG2 Assay for human Nuclear Receptor Related Protein 1 (NURR1) (AID 2282985; active means hit-call score of the fitted dose curve at least 0.9, where 1 is the maximum); conditions: HepG2 Attagene TRANS reporter, mRNA readout
# Outline: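 Reporter transcript induction, measured by RT-PCR with fluorescent labelling, HpaI digestion and capillary electrophoresis, after 24 hr dosing of human HepG2 cells transiently expressing an exogenous NR-Gal4 fusion with GAL4-UAS-driven reporters; DMSO as baseline.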
# [4] = target: Transcriptional activator Myb (Homo sapiens) (UniProt P10242); experiment: ATG_Myb_CIS: Attagene CIS-FACTORIAL HepG2 Assay for human Myeloblastosis (Myb) Proto-Oncogene Transcription Factor (AID 2282986); conditions: HepG2 Attagene CIS-FACTORIAL Myb reporter transcription; actives raise or lower the signal
# Outline: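 After 24 h of compound dosing, total RNA from transfected HepG2 cells is reverse-transcribed and the reporter sequences amplified, labeled and separated by capillary electrophoresis. Values come from bidirectional fitting against DMSO.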
# [5] = target: Nuclear respiratory factor 1 (Homo sapiens) (UniProt Q16656); experiment: ATG_NRF1_CIS: Attagene CIS-FACTORIAL HepG2 Assay for human Nuclear Respiratory Factor 1 (NRF1) Orphan Gene (AID 2282987); conditions: HepG2 NRF1 cis-element reporter, Attagene multiplex; actives raise or lower the signal
# Outline: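 Measured: fluorescent reporter-specific RT-PCR products from transfected HepG2 cells, separated by capillary electrophoresis. Exposure lasted 24 h. Analysis used bidirectional curve fitting with DMSO as negative control.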
# [6] = ATG_NFI_CIS: Attagene CIS-FACTORIAL HepG2 Assay for human Nuclear Factor I (NFI) (AID 2282989); conditions: HepG2 cis-regulatory reporter, NFI response element transcription; actives raise or lower the signal
# Outline: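 HepG2, transient MRTU, 24 h exposure; RNA→cDNA→PCR→FAM label→HpaI→CE fluorescence. Bidirectional fit, DMSO = baseline.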
# [7] = target: Myc proto-oncogene protein (Homo sapiens) (UniProt P01106); experiment: ATG_Myc_CIS: Attagene CIS-FACTORIAL HepG2 Assay for human Myelocytomatosis (Myc) Proto-Oncogene Transcription Factor (AID 2282990); conditions: HepG2, Attagene cis-reporter transcription factor activity; actives raise or lower the signal
# Outline: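 After 24 h chemical treatment of HepG2 cells carrying multiplexed cis-regulated reporter constructs, reporter transcripts quantified by RT-PCR and capillary electrophoresis of fluorescent fragments. Gain or loss fitted against DMSO baseline.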
# [8] = ATG_NF_kB_CIS: Attagene CIS-FACTORIAL HepG2 Assay for human Nuclear Factor Kappa B (NF-kB) (AID 2282991); conditions: HepG2 Attagene cis-factorial NF-kB reporter mRNA; actives raise or lower the signal
# Outline: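 Fluorescence of labelled RT-PCR products separated by capillary electrophoresis gives reporter mRNA levels from transfected HepG2 cells exposed 24 h; values are fitted in both directions relative to DMSO.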
# [9] = ATG_NRF2_ARE_CIS: Attagene CIS-FACTORIAL HepG2 Assay for human Nuclear Factor Erythroid 2 Related Factor 2 (NFR2) response to Antioxidant Response Elements (ARE) (AID 2282992); conditions: HepG2 Attagene ARE/NRF2 reporter, transcription factor activity; actives raise or lower the signal
# Outline: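 Endogenous transcription factor activity read out as reporter transcript levels (RT-PCR plus capillary electrophoresis, fluorescence) in transiently transfected HepG2 cells. Measured at 24 h after dosing; gain or loss of signal fitted versus DMSO.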
# [10] = ATG_Oct_MLP_CIS: Attagene CIS-FACTORIAL HepG2 Assay for human Octamer-Binding Transcription Factor (Oct) (AID 2282993); conditions: HepG2 Attagene cis-factorial Oct reporter, mRNA; actives raise or lower the signal
# Outline: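 Multiplexed cis-reporter assay in human liver HepG2 cells, 24 h incubation. Reporter RNA amplified and labelled, then resolved by capillary electrophoresis; DMSO serves as negative control and baseline.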
# [11] = target: Cellular tumor antigen p53 (Homo sapiens) (UniProt P04637); experiment: ATG_p53_CIS: Attagene CIS-FACTORIAL HepG2 Assay for human p53 Transcription Factor (AID 2282994); conditions: HepG2 p53 cis-element reporter, Attagene mRNA; actives raise or lower the signal
# Outline: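 Endogenous p53 activity read in transiently transfected HepG2 from a cis-element-driven reporter transcript after 24 h exposure. RNA reverse-transcribed, PCR-amplified, fluorescently labelled and sized by capillary electrophoresis; gain or loss fitted against DMSO baseline.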
# [12] = BSK_3C_TissueFactor: BioMAP Diversity Plus: 3C Assay for Tissue Factor Biomarker Activity (AID 2282997); conditions: BioMAP 3C HUVEC, tissue factor biomarker readout; actives raise or lower the signal
# Outline: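 Cells used were primary human umbilical vein endothelial cells. They were dosed with chemical, and after 24 h Tissue Factor was quantified by ELISA. Curves were fitted bidirectionally with DMSO as baseline.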
# [13] = BSK_3C_uPAR: BioMAP Diversity Plus: 3C Assay for Urokinase-type plasminogen activator receptor (uPAR) Biomarker Activity (AID 2282998); conditions: BioMAP 3C HUVEC, uPAR biomarker ELISA; actives raise or lower the signal
# Outline: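 Dose primary human umbilical vein endothelial cells, incubate 24 h, measure cell-surface uPAR by ELISA, then fit the signal in both directions against the DMSO negative control.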
# [14] = BSK_4H_Eotaxin3: BioMAP Diversity Plus: 4H Assay for Eotaxin 3 Biomarker Activity (AID 2283000); conditions: primary human endothelial cells (HUVEC); actives raise or lower the signal;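 further: CCL26 protein level quantified by ELISA in parallel with SRB cytotoxicity check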
# Outline: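 Endothelial primary cells (human umbilical vein) exposed to compound for 24 h. ELISA detection of Eotaxin-3.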
# [15] = target: human Peroxisome Proliferator-activated Receptor alpha (PPARa), PPARA (gene 5465) (UniProt Q07869); experiment: ATG_PPARa_TRANS: Attagene TRANS-FACTORIAL HepG2 Assay for human Peroxisome Proliferator-activated Receptor alpha (PPARa) (AID 2283001; active means hit-call score of the fitted dose curve at least 0.9, where 1 is the maximum)
# Outline: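 Reporter transcripts quantified by RT-PCR plus capillary electrophoresis after 24 h treatment, fitted upward relative to DMSO. Cells: human HepG2 transiently carrying multiple GAL4-UAS reporter units driven by NR-Gal4 chimeras.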
# [16] = read-out: Intercellular Adhesion Molecule 1 (ICAM1), ICAM1 (gene 3383); experiment: BSK_3C_ICAM1: BioMAP Diversity Plus: 3C Assay for Intercellular Adhesion Molecule 1 (ICAM1) Biomarker Activity (AID 2283003); conditions: primary human endothelial cells (HUVEC); actives raise or lower the signal
# Outline: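 ELISA readout of ICAM1 in human umbilical vein endothelial cells in the 3C system, taken 24 h post-dose. Gain or loss of signal versus DMSO was fitted in both directions, with SRB total-protein staining run in parallel.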
# [17] = ATG_M_32_TRANS: Attagene TRANS-FACTORIAL HepG2 Assay for M32 Transcription Factor (Internal Marker) (AID 2282984; active means hit-call score of the fitted dose curve at least 0.9, where 1 is the maximum;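 further: transcript level of a background control reporter unit measured by RT-PCR and capillary electrophoresis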); conditions: HepG2 Attagene TRANS M32 internal marker reporter
# Outline: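 Internal background reporter in transfected HepG2: after 24 h chemical exposure, RNA reverse-transcribed, reporter cDNA amplified, fluorescently labelled and HpaI-cut, then sized by capillary electrophoresis. Gain of signal fitted against DMSO control.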
# [18] = target: human Retinoic Acid Receptor beta (RARb), RARB (gene 5915) (UniProt P10826); experiment: ATG_RARb_TRANS: Attagene TRANS-FACTORIAL HepG2 Assay for human Retinoic Acid Receptor beta (AID 2283004; active means hit-call score of the fitted dose curve at least 0.9, where 1 is the maximum)
# Outline: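 HepG2, transient MRTU transfection, NR–Gal4 chimera, 24 h treatment; RT-PCR plus CE fluorescence detection of reporter mRNA; gain of signal vs DMSO.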
# [19] = target: human Peroxisome Proliferator-activated Receptor delta (PPARd), PPARD (gene 5467) (UniProt Q03181); experiment: ATG_PPARd_TRANS: Attagene TRANS-FACTORIAL HepG2 Assay for human Peroxisome Proliferator-activated Receptor delta (PPARd) (AID 2283002; active means hit-call score of the fitted dose curve at least 0.9, where 1 is the maximum)
# Outline: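 Read-out is induced reporter mRNA, quantified by RT-PCR with fluorescent labelling and capillary electrophoresis after 24 h dosing. Cells are HepG2 transiently carrying multiple GAL4-UAS reporter units driven by exogenous NR-GAL4 chimeras; DMSO serves as baseline.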
# Hepatocyte nuclear factor 4-alpha (Homo sapiens), sequence (P41235 whole entry, looked up, the tested form may be a part): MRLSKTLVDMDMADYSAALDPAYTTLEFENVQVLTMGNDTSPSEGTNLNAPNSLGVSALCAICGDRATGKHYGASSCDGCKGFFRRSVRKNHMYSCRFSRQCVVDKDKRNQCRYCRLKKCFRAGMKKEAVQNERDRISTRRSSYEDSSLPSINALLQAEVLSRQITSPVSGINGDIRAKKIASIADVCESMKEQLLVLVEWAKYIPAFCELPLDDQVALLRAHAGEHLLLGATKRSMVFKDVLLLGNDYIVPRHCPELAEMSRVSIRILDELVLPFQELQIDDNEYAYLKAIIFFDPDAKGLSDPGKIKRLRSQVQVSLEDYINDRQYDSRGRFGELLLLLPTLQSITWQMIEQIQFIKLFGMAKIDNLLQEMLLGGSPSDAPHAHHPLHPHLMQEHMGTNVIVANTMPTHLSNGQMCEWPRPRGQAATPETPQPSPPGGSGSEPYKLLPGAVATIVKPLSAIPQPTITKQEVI
# Myc proto-oncogene protein (Homo sapiens), sequence (P01106 whole entry, looked up, the tested form may be a part): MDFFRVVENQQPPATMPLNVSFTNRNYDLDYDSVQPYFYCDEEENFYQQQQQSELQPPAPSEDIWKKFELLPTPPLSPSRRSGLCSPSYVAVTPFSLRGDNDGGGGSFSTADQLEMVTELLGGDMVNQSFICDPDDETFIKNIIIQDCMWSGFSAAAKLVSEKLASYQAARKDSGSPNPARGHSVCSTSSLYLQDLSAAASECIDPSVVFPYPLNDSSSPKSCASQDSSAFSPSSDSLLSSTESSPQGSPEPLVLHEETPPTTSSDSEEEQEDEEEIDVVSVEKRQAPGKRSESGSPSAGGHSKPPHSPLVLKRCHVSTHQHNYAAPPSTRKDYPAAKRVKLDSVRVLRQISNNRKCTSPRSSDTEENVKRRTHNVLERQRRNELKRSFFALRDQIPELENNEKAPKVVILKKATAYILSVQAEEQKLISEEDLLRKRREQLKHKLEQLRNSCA
# Nuclear respiratory factor 1 (Homo sapiens), sequence (Q16656 whole entry, looked up): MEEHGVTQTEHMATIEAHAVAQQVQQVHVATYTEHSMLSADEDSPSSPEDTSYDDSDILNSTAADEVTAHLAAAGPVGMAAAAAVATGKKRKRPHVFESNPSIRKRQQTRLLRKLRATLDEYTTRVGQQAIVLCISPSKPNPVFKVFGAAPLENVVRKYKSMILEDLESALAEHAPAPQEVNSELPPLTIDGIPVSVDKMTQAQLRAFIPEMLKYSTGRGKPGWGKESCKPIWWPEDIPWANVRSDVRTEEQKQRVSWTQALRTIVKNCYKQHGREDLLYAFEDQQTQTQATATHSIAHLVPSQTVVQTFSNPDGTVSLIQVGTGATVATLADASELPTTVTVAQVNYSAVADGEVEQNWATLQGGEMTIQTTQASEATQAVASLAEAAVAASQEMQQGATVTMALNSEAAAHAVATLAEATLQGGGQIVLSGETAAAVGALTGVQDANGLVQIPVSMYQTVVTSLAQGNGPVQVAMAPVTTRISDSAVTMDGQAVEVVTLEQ
# human Peroxisome Proliferator-activated Receptor delta (PPARd), PPARD (gene 5467), sequence (Q03181 whole entry, looked up, the tested form may be a part): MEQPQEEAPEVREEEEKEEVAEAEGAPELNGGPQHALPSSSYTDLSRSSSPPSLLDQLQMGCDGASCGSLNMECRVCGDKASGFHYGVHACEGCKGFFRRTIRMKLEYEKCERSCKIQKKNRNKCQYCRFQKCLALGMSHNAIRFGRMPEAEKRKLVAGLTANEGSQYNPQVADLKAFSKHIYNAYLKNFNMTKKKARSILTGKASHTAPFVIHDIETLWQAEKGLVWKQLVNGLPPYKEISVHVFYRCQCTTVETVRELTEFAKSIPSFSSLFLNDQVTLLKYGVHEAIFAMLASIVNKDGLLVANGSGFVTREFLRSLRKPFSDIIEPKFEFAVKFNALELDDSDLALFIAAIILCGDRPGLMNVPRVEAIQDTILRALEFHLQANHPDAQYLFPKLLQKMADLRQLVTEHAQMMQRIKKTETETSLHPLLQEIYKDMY
# human Peroxisome Proliferator-activated Receptor alpha (PPARa), PPARA (gene 5465), sequence (Q07869 whole entry, looked up, the tested form may be a part): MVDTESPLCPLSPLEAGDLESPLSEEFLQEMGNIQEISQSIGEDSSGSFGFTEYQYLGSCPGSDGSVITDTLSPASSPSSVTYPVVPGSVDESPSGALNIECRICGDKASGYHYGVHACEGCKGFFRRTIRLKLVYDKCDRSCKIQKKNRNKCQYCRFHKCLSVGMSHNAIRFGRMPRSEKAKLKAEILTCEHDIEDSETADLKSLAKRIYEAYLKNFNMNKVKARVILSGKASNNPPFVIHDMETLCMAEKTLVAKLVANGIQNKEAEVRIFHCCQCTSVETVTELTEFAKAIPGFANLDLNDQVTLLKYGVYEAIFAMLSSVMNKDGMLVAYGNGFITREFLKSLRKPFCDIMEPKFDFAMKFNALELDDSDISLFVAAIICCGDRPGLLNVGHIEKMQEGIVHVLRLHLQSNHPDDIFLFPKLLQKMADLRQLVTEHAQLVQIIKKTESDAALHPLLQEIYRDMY
# Cellular tumor antigen p53 (Homo sapiens), sequence (P04637 whole entry, looked up): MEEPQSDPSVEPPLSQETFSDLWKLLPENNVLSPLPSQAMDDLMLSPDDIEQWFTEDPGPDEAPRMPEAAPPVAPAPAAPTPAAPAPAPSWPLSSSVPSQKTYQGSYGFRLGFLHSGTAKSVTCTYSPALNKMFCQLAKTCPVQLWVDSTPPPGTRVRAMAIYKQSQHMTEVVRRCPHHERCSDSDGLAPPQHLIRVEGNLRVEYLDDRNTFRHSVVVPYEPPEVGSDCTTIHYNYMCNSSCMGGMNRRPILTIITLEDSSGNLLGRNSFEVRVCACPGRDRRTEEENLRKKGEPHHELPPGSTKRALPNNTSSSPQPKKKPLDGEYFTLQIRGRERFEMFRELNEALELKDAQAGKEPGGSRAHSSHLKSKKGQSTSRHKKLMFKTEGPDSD
# Transcriptional activator Myb (Homo sapiens), sequence (P10242 whole entry, looked up): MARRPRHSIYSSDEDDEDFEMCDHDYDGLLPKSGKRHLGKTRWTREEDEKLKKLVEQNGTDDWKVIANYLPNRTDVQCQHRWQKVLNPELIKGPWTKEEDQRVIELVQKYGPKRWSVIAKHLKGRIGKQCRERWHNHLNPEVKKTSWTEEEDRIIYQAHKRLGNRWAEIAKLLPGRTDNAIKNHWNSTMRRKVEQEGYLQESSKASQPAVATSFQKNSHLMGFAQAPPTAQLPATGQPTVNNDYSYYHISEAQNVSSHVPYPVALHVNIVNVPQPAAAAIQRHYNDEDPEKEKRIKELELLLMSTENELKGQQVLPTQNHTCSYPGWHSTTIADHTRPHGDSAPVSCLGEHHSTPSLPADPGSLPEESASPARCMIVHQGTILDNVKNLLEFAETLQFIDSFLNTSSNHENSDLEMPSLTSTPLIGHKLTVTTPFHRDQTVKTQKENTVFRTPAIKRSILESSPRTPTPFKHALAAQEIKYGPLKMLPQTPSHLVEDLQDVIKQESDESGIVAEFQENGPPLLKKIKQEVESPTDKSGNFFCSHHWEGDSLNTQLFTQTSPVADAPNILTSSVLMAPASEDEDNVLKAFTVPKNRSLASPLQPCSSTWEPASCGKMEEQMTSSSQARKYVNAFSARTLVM
# Nuclear receptor subfamily 4 group A member 2 (Homo sapiens), sequence (P43354 whole entry, looked up, the tested form may be a part): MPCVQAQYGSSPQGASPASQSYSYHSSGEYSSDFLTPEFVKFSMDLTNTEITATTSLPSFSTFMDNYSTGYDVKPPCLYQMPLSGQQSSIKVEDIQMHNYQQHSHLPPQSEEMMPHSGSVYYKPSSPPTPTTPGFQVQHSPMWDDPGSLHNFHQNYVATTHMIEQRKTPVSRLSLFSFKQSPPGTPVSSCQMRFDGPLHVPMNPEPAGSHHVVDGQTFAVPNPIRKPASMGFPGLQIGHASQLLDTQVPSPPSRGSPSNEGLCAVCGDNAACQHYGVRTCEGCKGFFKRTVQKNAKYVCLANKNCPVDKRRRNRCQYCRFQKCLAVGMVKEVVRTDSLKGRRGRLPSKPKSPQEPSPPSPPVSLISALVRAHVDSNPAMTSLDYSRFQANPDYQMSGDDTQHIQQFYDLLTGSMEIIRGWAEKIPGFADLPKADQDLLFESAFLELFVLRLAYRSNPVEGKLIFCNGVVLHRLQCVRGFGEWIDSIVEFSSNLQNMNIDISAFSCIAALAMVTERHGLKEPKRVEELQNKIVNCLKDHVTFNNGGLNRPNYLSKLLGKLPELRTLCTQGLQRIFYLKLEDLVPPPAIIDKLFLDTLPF
# human Retinoic Acid Receptor beta (RARb), RARB (gene 5915), sequence (P10826 whole entry, looked up, the tested form may be a part): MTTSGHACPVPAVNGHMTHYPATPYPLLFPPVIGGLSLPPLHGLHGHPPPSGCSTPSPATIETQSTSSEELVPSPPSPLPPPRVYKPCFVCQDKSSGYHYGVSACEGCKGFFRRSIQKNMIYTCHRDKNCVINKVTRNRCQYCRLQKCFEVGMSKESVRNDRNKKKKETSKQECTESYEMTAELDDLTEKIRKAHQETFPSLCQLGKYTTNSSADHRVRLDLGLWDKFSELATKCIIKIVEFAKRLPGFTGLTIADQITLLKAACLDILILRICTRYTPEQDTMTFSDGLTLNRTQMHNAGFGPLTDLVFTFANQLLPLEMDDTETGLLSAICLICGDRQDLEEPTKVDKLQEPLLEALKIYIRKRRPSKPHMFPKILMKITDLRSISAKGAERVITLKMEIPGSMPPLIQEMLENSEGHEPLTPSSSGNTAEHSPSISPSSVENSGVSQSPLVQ
smiles,measurement,setting,value
O=[N+]([O-])c1ccc(Nc2ccccc2)cc1,outcome,[1],inactive
same,outcome,[2],inactive
same,outcome,[3],inactive
same,outcome,[4],inactive
same,outcome,[5],inactive
same,outcome,[6],inactive
same,outcome,[7],inactive
same,outcome,[8],inactive
same,outcome,[9],inactive
same,outcome,[10],inactive
same,outcome,[11],inactive
same,outcome,[12],inactive
same,outcome,[13],inactive
same,outcome,[14],inactive
same,outcome,[15],inactive
same,outcome,[16],inactive
O=C(O)CC(O)(CC(=O)O)C(=O)O,outcome,[1],inactive
same,outcome,[2],inactive
same,AC50,[3],6.74 µM (active)
same,outcome,[4],inactive
same,outcome,[5],inactive
same,outcome,[6],inactive
same,outcome,[7],inactive
same,outcome,[10],inactive
same,outcome,[11],inactive
same,outcome,[15],inactive
CCOc1ccc(N)cc1,outcome,[1],inactive
same,outcome,[3],inactive
same,outcome,[4],inactive
same,outcome,[5],inactive
same,outcome,[6],inactive
same,outcome,[7],inactive
same,outcome,[8],inactive
same,outcome,[9],inactive
same,outcome,[10],inactive
same,outcome,[11],inactive
same,outcome,[15],inactive
Clc1cnc(Oc2ccc(Oc3ncc(Cl)cc3Cl)cc2)c(Cl)c1,outcome,[1],inactive
same,outcome,[3],inactive
same,outcome,[4],inactive
same,outcome,[6],inactive
same,outcome,[7],inactive
same,outcome,[8],inactive
same,outcome,[9],inactive
same,outcome,[10],inactive
same,outcome,[15],inactive
CCCCCCCCCCCCBr,outcome,[1],inactive
same,outcome,[2],inactive
same,outcome,[4],inactive
same,outcome,[5],inactive
same,outcome,[6],inactive
same,outcome,[7],inactive
same,outcome,[8],inactive
same,AC50,[9],55.7 µM (active)
same,outcome,[10],inactive
same,outcome,[11],inactive
same,outcome,[15],inactive
CN(CCCC(O)c1cccnc1)N=O (stereo not drawn),outcome,[1],inactive
same,outcome,[17],inactive
same,outcome,[3],inactive
same,outcome,[4],inactive
same,outcome,[5],inactive
same,outcome,[6],inactive
same,outcome,[7],inactive
same,outcome,[8],inactive
same,outcome,[9],inactive
same,outcome,[10],inactive
same,outcome,[15],inactive
same,outcome,[18],inactive
Nc1nc(N)nc(Cl)n1,outcome,[1],inactive
same,outcome,[17],inactive
same,outcome,[4],inactive
same,outcome,[5],inactive
same,outcome,[6],inactive
same,outcome,[9],inactive
same,outcome,[10],inactive
same,outcome,[11],inactive
same,outcome,[15],inactive
O=C(CCl)NCO,outcome,[1],inactive
same,outcome,[17],inactive
same,outcome,[3],inactive
same,outcome,[4],inactive
same,outcome,[6],inactive
same,outcome,[7],inactive
same,outcome,[8],inactive
same,AC50,[9],65.2 µM (active)
same,outcome,[10],inactive
same,outcome,[11],inactive
same,outcome,[12],inactive
same,outcome,[13],inactive
same,outcome,[14],inactive
same,outcome,[19],inactive
same,outcome,[16],inactive
CCCCS(=O)(=O)Cl,outcome,[1],inactive
same,outcome,[17],inactive
same,outcome,[3],inactive
same,outcome,[4],inactive
same,outcome,[5],inactive
same,outcome,[6],inactive
same,outcome,[7],inactive
same,outcome,[8],inactive
same,outcome,[9],inactive
same,outcome,[10],inactive
same,outcome,[19],inactive
O=NN1CCCCCCC1,outcome,[1],inactive
same,outcome,[2],inactive
same,outcome,[4],inactive
same,outcome,[5],inactive
same,outcome,[6],inactive
same,outcome,[8],inactive
same,AC50,[9],114 µM (active)
same,outcome,[10],inactive
same,outcome,[11],inactive
CCOc1cc(C=O)ccc1O,outcome,[1],inactive
same,outcome,[2],inactive
same,outcome,[4],inactive
same,outcome,[5],inactive
same,outcome,[6],inactive
same,outcome,[8],inactive
same,outcome,[10],inactive
same,outcome,[11],inactive
same,outcome,[15],inactive
same,outcome,[19],inactive
